We go through 39 compounds from PubChem BioAssay (NCATS).

Inconclusive results are not listed. Where a call stands in place of a potency, no number is given. A number with no mark means an inactive call. Active and inactive are the calls of the source. Calls come from the whole dose curve; as a rule, active = well fitted inhibition curve with a large enough effect; inconclusive = small, poorly fitted or top-dose-only effect; inactive = flat fitted curve, though single readings scatter. Where a SMILES comes first, the peptide text is derived from it. Bridges are numbered along the chain shown (N, C = ends). [ ]: non-standard residue; d: D form. The star is where a group is joined. X1 = CCC(C)C(N)C1=NC(C(=O)*)CS1; dOrn = NCCC[C@@H](N)C(=O)O

Chain of Glutathione peroxidase 1 (Homo sapiens) (P07203 whole entry, looked up): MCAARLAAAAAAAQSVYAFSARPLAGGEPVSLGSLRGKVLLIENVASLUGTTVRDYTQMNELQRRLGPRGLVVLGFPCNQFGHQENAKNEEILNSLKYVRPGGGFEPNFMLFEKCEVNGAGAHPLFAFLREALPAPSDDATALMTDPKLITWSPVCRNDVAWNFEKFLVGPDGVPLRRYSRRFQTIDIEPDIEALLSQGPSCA

This experiment deals with Glutathione peroxidase 1 (Homo sapiens) (UniProt P07203). Briefly: Primary qHTS Assay for Inhibitors of Recombinant Selenoprotein Glutathione Peroxidase 1 (GPX1) (AID 1845191). Note: nearly all actives have a fitted effect of over 65% in size. The following applies: recombinant GPX1, GR-coupled NADPH fluorescence, 15 min; series mostly up to 48.8 µM. Summed up:
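GR-coupled assay: compounds preincubated 30 min at room temperature with GPX1, then reaction started with CHP; final 10 nM GPX1, 1 mM GSH, 0.5 mM CHP, 0.5 mM NADPH, 100 nM GR, 0.01% BSA, pH 7.5 Tris buffer. NADPH fluorescence (340/450 nm) read at 0 and 15 min.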
(In general: Quantitative high-throughput screening tests each substance at several concentrations.)
With `C/C(=C/CCC(CO)C1CCC2(C)C3CCC4C(C)(C)C(OC5OC(CO)C(O)C(O)C5O)CC(O)C45CC35CCC12C)COC1OC(CO)C(O)C(O)C1O` (centres undefined), the Potency entry was “inactive”.
For the compound `CC(/C=C/[C@]1(O)[C@@]2(C)CO[C@@]1(C)C[C@@H](O)C2)=C\C(=O)O[C@@H]1O[C@H](CO)[C@@H](O)[C@H](O)[C@H]1O`, the Potency entry was “inactive”.
Take `C/C=C(\C)C(=O)O[C@@H]1CC2[C@@H](CC=C3C[C@@H](O[C@H]4C[C@H](OC)[C@H](O[C@H]5C[C@H](OC)[C@H](O[C@H]6C[C@H](OC)[C@H](O[C@H]7C[C@@H](OC)[C@H](O[C@@H]8O[C@H](CO)[C@@H](O)[C@H](O)[C@H]8O)[C@@H](C)O7)[C@@H](C)O6)[C@@H](C)O5)[C@@H](C)O4)CC[C@@]32C)[C@@]2(O)CC[C@H](C(C)=O)[C@@]12C` (some centres undefined): the activity, negative = inhibition is -14% [at 9.52 µM].
As for `COC(=O)C1=CO[C@@H](O[C@@H]2O[C@H](CO)[C@@H](O)[C@H](O)[C@H]2O)[C@@H]2[C@@H](C(=O)OC)[C@@H](O)C(O)[C@H]12` (some centres undefined), the Potency entry is “inactive”.
For the compound `CC(C)c1ccc(CC(=O)N2CCC[C@@H](c3cccc(OC(C)(C)C(=O)O)c3)C2)cc1`, the Potency entry is “inactive”.
On to `CC(=O)O[C@@H]1[C@@H](OC(=O)/C=C/c2ccccc2)[C@H](C)O[C@@H](O[C@H]2[C@@H]3C=CO[C@@H](O[C@@H]4O[C@H](CO)[C@@H](O)[C@H](O)[C@H]4O)[C@@H]3[C@@]3(CO)O[C@@H]23)[C@@H]1OC(C)=O`, for which the Potency entry was “inactive”.
As for `COc1ccccc1CC(C(=O)O)N(C)C(=O)c1ccccc1` (centres undefined), the Potency result was “inactive”.
Take `C[C@@H]1C(=O)O[C@H]2CC34[C@H]5C[C@@H](C(C)(C)C)C36[C@@H](OC(=O)[C@@H]6O)OC4(C(=O)O5)[C@]21O` (some centres undefined): the Potency entry was “inactive”.
Same read-out and setting: the entry for `CCC(C)C(N)C1=NC(C(=O)N[C@@H](CC(C)C)C(=O)N[C@H](CCC(=O)O)C(=O)N[C@H](C(=O)N[C@H]2CCCCNC(=O)[C@H](CC(N)=O)NC(=O)[C@@H](CC(=O)O)NC(=O)[C@H](Cc3cnc[nH]3)NC(=O)[C@@H](Cc3ccccc3)NC(=O)[C@H]([C@@H](C)CC)NC(=O)[C@@H](CCCN)NC2=O)[C@@H](C)CC)CS1` (some centres undefined) (X1-L[dE]IK[dOrn]I[dF]H[dD]N; lactam 4-C) is “inactive”; for `CC1(C)CCC(C)(C)c2cc3c(cc21)Sc1ccccc1N=C3c1ccc(C(=O)O)cc1` it is “inactive”.
Take `C=C[C@@]1(C)CC(=O)C2[C@](C)(O1)[C@@H](OC(C)=O)[C@@H](O)[C@H]1C(C)(C)CCC[C@]21C` (some centres undefined): the Potency entry was “inactive”.
For `C[C@@H]1CCC2C(C)(C)[C@H](O)CC[C@]2(C)[C@@]12Cc1c(O)cc3c(c1O2)CN(CCO)C3=O` (some centres undefined), the Potency entry is “inactive”.
Regarding `CC(C)(C)NCc1cc(Nc2ccnc3cc(Cl)ccc23)c2c(c1O)CCCC2`, the activity, negative = inhibition is -7.83% [at 0.4 µM].
As to `CC12CCC3c4ccc(O)cc4CCC3C1CCC2OC1OC(C(=O)O)C(O)C(O)C1O` (centres undefined), the Potency entry was “inactive”.
Consider `COc1c(C)c2c(c(O)c1C/C=C(\C)CC/C=C(\C)CCC(=O)O)C(=O)OC2`, for which the Potency result was “inactive”.
`O=C(O[C@H]1[C@@H]2C=CO[C@@H](O[C@@H]3O[C@H](CO)[C@@H](O)[C@H](O)[C@H]3O)[C@@H]2[C@@]2(CO)O[C@@H]12)c1ccc(O)cc1`: the Potency entry was “inactive”.
For `C[C@H]1[C@H](C)CC[C@]2(C(=O)O)CC[C@]3(C(=O)O)C(=CCC4[C@@]5(C)CC[C@H](O[C@@H]6O[C@H](C)[C@@H](O)[C@H](O)[C@H]6O)C(C)(C)C5CC[C@]43C)[C@H]12` (some centres undefined), the Potency entry was “inactive”.
The same measure, in the same setting: the entry for `CC1(O)CCC2C(C(=O)O)=COC(OC3OC(CO)C(O)C(O)C3OC(=O)/C=C/c3ccc(O)cc3)C21` (centres undefined) is “inactive”.
As to `C[C@]12CCC[C@](C)(C(=O)O)C1CCC13C=C(CO)C(CCC12)C3` (some centres undefined), the Potency entry is “inactive”.
As for `CC(=O)OC[C@]12[C@H](OC(C)=O)C(=O)[C@@H]3[C@@H](OC(C)=O)[C@@]14O[C@@]3(C)COC(=O)c1cccnc1[C@@H](C)[C@H](C)C(=O)O[C@@H]([C@H](OC(C)=O)[C@@H]2OC(C)=O)[C@]4(C)O`, the Potency result was “inactive”.
The same measure, in the same setting: the entry for `CC(C)[C@H]1CCC(CO)=C[C@@H]1/C=C(\CO)C(=O)O` is “inactive”.
Still for that read-out and setting: the entry for `CCOC(=O)Nc1nc2ccccc2[nH]1` is “inactive”.
Regarding `NC(=O)[C@H]1CCCCc2c1[nH]c1ccc(Cl)cc21`, the Potency entry is “inactive”.
`CC(C)(O)c1ccc2c(c1)C(O)CC1C(C)(C(=O)O)CCCC21C` (centres undefined): the Potency result was “inactive”.
Regarding `O=C(O)c1n[nH]c2c1C[C@H]1C[C@@H]21`, the Potency entry is “inactive”.
With `CC(=O)N[C@H]1[C@H](O[C@H]2CC[C@@]3(C)C(CC[C@]4(C)C3CC=C3C5CC(C)(C)CC[C@]5(C(=O)O)[C@H](O[C@@H]5O[C@H](CO)[C@@H](O)[C@H](O)[C@H]5O)C[C@]34C)C2(C)C)O[C@H](CO[C@@H]2OC[C@H](O)[C@H](O)[C@H]2O[C@@H]2OC[C@@H](O)[C@H](O)[C@H]2O)[C@@H](O)[C@@H]1O` (some centres undefined), the Potency entry was “inactive”.
`C[C@H]1CC[C@@]2(OC1)O[C@H]1CC3C4CC=C5C[C@H](O)C[C@@H](O[C@@H]6O[C@@H](C)[C@H](O)[C@@H](O)[C@H]6O[C@@H]6O[C@@H](C)[C@H](O)[C@@H](O)[C@H]6O)[C@]5(C)C4CC[C@]3(C)[C@H]1[C@@H]2C` (some centres undefined): the Potency result is “inactive”.
Take `C=C1[C@@H]2CC[C@@]3(C)[C@H](c4ccoc4)OC(=O)C[C@]13O[C@H]1CC(=O)C(C)(C)[C@H](CC(=O)OC)[C@]12C`: the Potency result is “inactive”.
Still for that read-out and setting: the entry for `CC(NC(=O)CC(=O)O)c1nc2ccccc2c(=O)[nH]1` (centres undefined) is “inactive”.
`O=S(=O)(Nc1ccc(C(O)(C(F)(F)F)C(F)(F)F)cc1)c1cccs1`: the Potency result was “inactive”.
Still for that read-out and setting: the entry for `O=C1[C@H](O[C@@H]2O[C@H](CO)[C@@H](O)[C@H](O)[C@H]2O)Oc2ccccc2N1O` is “inactive”.
Regarding `CC[C@H]1OC(=O)C[C@@H](O)[C@H](C)[C@@H](O[C@@H]2O[C@H](C)[C@@H](O)[C@H](N(C)C)[C@H]2O)[C@@H](CCN2C[C@H](C)C[C@H](C)C2)C[C@@H](C)C(=O)/C=C/C(C)=C/[C@@H]1CO[C@@H]1O[C@H](C)[C@@H](O)[C@@H](OC)[C@H]1OC`, the Potency entry was “inactive”.
Take `CC(=O)N1c2ccccc2C2(O)CC3C(=O)NC(CC(C)C)C(=O)N3C12` (centres undefined): the Potency result is “inactive”.
Take `CC(=O)O[C@H]1C[C@@H]2[C@]3(CC[C@]4(C)[C@@H](C5(C)CCC(C(C)(C)O)O5)[C@@H](O)C[C@@]24C)C[C@@]32CC[C@H](O[C@@H]3OC[C@@H](O)[C@H](O)[C@H]3O)C(C)(C)[C@H]12` (some centres undefined): the Potency result was “inactive”.
For the compound `CC(=O)O[C@H]1[C@H](Oc2ccccc2COC(=O)C2(O)C=CCCC2=O)O[C@H](CO)[C@@H](O)[C@@H]1O` (some centres undefined), the Potency entry is “inactive”.
As for `C[C@@H]1C(=O)O[C@H]2CC34[C@H]5C[C@@H](C(C)(C)C)C36[C@@H](OC(=O)[C@@H]6O)O[C@@]4(C(=O)O5)[C@]21O` (some centres undefined), the Potency result was “inactive”.
On the same count and under the same terms, the same measure for `O=C(c1ccc(F)cc1)C1CCN(CCn2c(=O)nc3n(c2=O)CCCC3)CC1`: “inactive”; for `CC1=C(C)C(=O)OC(C(C)(O)C2CCC3C4CC=C5CC(OC6OC(COC7OC(CO)C(O)C(O)C7O)C(O)C(O)C6O)CC(O)C5(C)C4CCC32C)C1` (centres undefined): “inactive”; for `CCc1c(CC(N)=O)c2cc(OCCCP(=O)(O)O)ccc2n1Cc1ccccc1`: “inactive”.
